Test results reported in PubChem BioAssay (Tox21).
Results filed as inconclusive are left out. A number with no mark means an inactive call. The source made the active and inactive calls. Calls follow the shape of the dose curve; as a rule, active = well fitted cell-killing curve with a large enough effect in the repeat runs; inconclusive = weak or mixed curves, or effect the other way; inactive = no such curve, though single readings can be large or run the other way.

assay: qHTS assay for small molecule activators of the heat shock response signaling pathway - cell viability counter screen (AID 743209); settings: HSE-bla HeLa viability, CellTiter-Glo luminescence, 5 h; series mostly up to 62.6 µM; also: nearly all actives have a fitted effect of over 50% in size
From the text: U.S. Tox21 Program National Center for Advancing Translational Sciences [NCATS] NIH Chemical Genomics Center [NCGC] U.S. Environmental Protection Agency [EPA] National Institutes of Environmental Health Sciences [NIEHS] National Toxicology Program [NTP] U.S. Food and Drug Administration [FDA] Tox21 Assay Overview: Various chemicals, environmental and physiological stress conditions may lead to the activation of heat shock response/ unfolded protein response (HSR/UPR). There are three heat shock transcription factors (HSFs) (HSF-1, -2, and -4) mediating transcriptional regulation of the human HSR. To identify the compounds that activate HSR signaling, HSE-bla HeLa cell line (Invitrogen, Carlsbad, CA, USA) containing a beta-lactamase reporter gene under the control of the heat shock response elements was used to screen Tox21 10K compound library. The cytotoxicity of the Tox21 compound library against the HSE-bla HeLa cell line was tested in parallel by measuring the cell viability using CellTiter-Glo assay (Promega, Madison, WI) in the same wells.
Tox21 Assay Protocol Summary: The CellSensor HSE-bla HeLa cells (Invitrogen, Carlsbad, CA, USA) were dispensed at 1500 cells/6uL/well into 1536-well black wall/clear bottom plates using a Multidrop combi (Thermo Fisher Scientific, Waltham, MA) dispenser. After the assay plates were incubated at 37 C and 5% CO2 overnight, 23 nL of compounds dissolved in DMSO, positive controls or DMSO only was transferred to the assay plate by a Pintool station (Kalypsys, San Diego, CA). The plates were incubated at 37 C for 5 h. After 1 uL of LiveBLAzerTM B/G FRET substrate was added using a Flying Reagent Dispenser (FRD, Beckman Coulter, Indianapolis, IN, USA), the plates were incubated at room temperature for 2.5 h, and fluorescence intensity was measured by an Envision plate reader (PerkinElmer, Shelton, CT). For cell viability readout that measures cytotoxicity, 3 ul/well of CellTiter-Glo reagent was added into the assay plates using a FRD. After 30 min incubation at room temperature, the luminescence intensity in the plates was measured using a ViewLux (PerkinElmer) plate reader.
% is scaled to controls: 0 for no effect and ±100 for the full control effect.

| Compound | outcome | activity change, negative = cytotoxicity |
| --- | --- | --- |
| CC(=O)Oc1cccc(C)c1 | inactive | – |
| CC(=O)N1C[C@H](O)C[C@H]1C(=O)O | inactive | – |
| CCOc1ccccc1OCC | inactive | – |
| CCN[C@@H]1C[C@H](N)[C@@H](OC2OC(CN)=CCC2N)[C@H](O)[C@H]1O[C@H]1OC[C@](C)(O)[C@H](NC)[C@H]1O (stereo not given in full) | – | 9.84% [at 0.55 µM] |
| Nc1ccncc1N | inactive | – |
| CCN1C=CN(C)C1C (stereo not given) | inactive | – |
| CCOC(=O)CCC(=O)OCC | inactive | – |
| O=C(O)c1cn(C2CC2)c2cc(N3CCNCC3)c(F)cc2c1=O | inactive | – |
| CC(C)C[C@@H](N)C(=O)O | inactive | – |
| O=S(=O)(O)c1cccc(S(=O)(=O)O)c1 | inactive | – |
| Cc1nc2ccc(CN(C)c3ccc(C(=O)N[C@@H](CCC(=O)O)C(=O)O)s3)cc2c(=O)[nH]1 | inactive | – |
| C[C@H]1C[C@H]2[C@@H]3CCC4=CC(=O)C=C[C@]4(C)[C@H]3C(=O)C[C@]2(C)[C@@]1(O)C(=O)CO | inactive | – |
| CCC(C)(CN(C)C)OC(=O)c1ccccc1 (stereo not given) | inactive | – |
| CN(C)[C@@H]1C(=O)C(C(=O)NCN2CCCC2)=C(O)[C@@]2(O)C(=O)C3=C(O)c4c(O)cccc4[C@@](C)(O)C3C[C@@H]12 (stereo not given in full) | inactive | – |
| O=[N+]([O-])c1ccc(/C=N\O)o1 | inactive | – |
| CCCCOCCOC(=O)COc1cc(Cl)c(Cl)cc1Cl | inactive | – |
| CCOC(=O)C1=NOC(c2ccccc2)(c2ccccc2)C1 | inactive | – |
| CCN1CCOCC1 | inactive | – |
| O=C1CCCCCCCCCCCCCCO1 | inactive | – |
| [Ca+2] | inactive | – |

| Compound | outcome | activity change, negative = cytotoxicity |
| --- | --- | --- |
| CC(CO)(CO)[N+](=O)[O-] | inactive | – |
| CCOCC(C)O (stereo not given) | inactive | – |
| Cc1nc(C2CCCCC2)c(-c2ccc(S(N)(=O)=O)c(F)c2)o1 | inactive | – |
| CC1(C)OC[C@@H](COC(=O)CCc2ccc(OC[C@@H](O)CNCCNC(=O)N3CCOCC3)cc2)O1 | inactive | – |
| CC(C)c1ccc2ncccc2c1 | inactive | – |
| Nc1ccn([C@@H]2O[C@H](CO)[C@@H](O)C2(F)F)c(=O)n1 | inactive | – |
| CC(C)(C)OC(=O)c1cccc(N)c1 | inactive | – |
| CC(C)CCCO | inactive | – |
| Nc1ccn([C@@H]2O[C@H](CO)[C@@H](O)C2O)c(=O)n1 (stereo not given in full) | inactive | – |
| CCCCCCCCCCCCSC | inactive | – |
| c1ccc(Cc2ccccc2)cc1 | inactive | – |
| Cc1ccc(C(=O)Nc2ccc(S(=O)(=O)O)c3cc(S(=O)(=O)O)cc(S(=O)(=O)O)c23)cc1NC(=O)c1cccc(NC(=O)Nc2cccc(C(=O)Nc3cc(C(=O)Nc4ccc(S(=O)(=O)O)c5cc(S(=O)(=O)O)cc(S(=O)(=O)O)c45)ccc3C)c2)c1 | inactive | – |
| CC(C)(C)C(=O)Oc1ccc(S(=O)(=O)Nc2ccccc2C(=O)NCC(=O)O)cc1 | inactive | – |
| CCCc1nn(C)c2c(=O)[nH]c(-c3cc(S(=O)(=O)N4CCN(C)CC4)ccc3OCC)nc12 | inactive | – |
| CO[C@@]1(NC(=O)C(C(=O)O)c2ccc(O)cc2)C(=O)N2C(C(=O)O)=C(CSc3nnnn3C)CO[C@@H]21 (stereo not given in full) | inactive | – |
| CC(C)=CCC/C(C)=C/C#N | inactive | – |
| COCCOCC(OC)OC | inactive | – |
| C[N+]12CCC(CC1)C(OC(=O)C(O)(c1ccccc1)c1ccccc1)C2 (stereo not given) | inactive | – |
| CCOC(=O)COc1cc(-n2ncc(C(F)(F)F)c(C)c2=O)c(F)cc1Cl | inactive | – |
| CCCCCCCC1CCCC1=O (stereo not given) | inactive | – |
